The values that follow come from PubChem BioAssay (Tox21).

Assay [1] can be described thus: qHTS assay for small molecules that induce genotoxicity in human embryonic kidney cells expressing luciferase-tagged ATAD5 (AID 651632). Also: nearly all actives have a fitted effect of over 15% in size. Summed up:
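Luminescent reporter readout, HEK293T ATAD5-luc line: 16 hr drug exposure (37C, 5% CO2) followed by Amplite, 30 min RT.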
A general note: Quantitative high-throughput screening tests each substance at several concentrations.

Assay [2] can be described thus: qHTS assay for small molecule agonists of the p53 signaling pathway - cell viability (AID 651633; calls by dose curve;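 also: p53RE-bla HCT reporter cells with a stable beta-lactamase p53 reporter; series mostly up to about 83 µM; nearly all actives have a fitted effect of over 30% in size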). In outline:
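p53RE-bla cells were treated with compound for 16 hours at 37 C. Cytotoxicity was then measured as CellTiter-Glo luminescence after 30 min at room temperature.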

Assay [3] in a line: qHTS assay for small molecules that induce genotoxicity in human embryonic kidney cells expressing luciferase-tagged ATAD5 - cell viability (AID 651634; calls by dose curve; also: nearly all actives have a fitted effect of over 25% in size). In outline:
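Viability read: CellTiter-Fluor fluorescence, 30 min at 37C. Cells: HEK293T, luciferase-tagged ATAD5. Exposure: 15.5 hr, 37C, 5% CO2, compound or DMSO vehicle.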

Assay [4] in a line: qHTS assay to test for compound auto fluorescence at 590 nm (red) in HepG2 cells (AID 720674). Summed up:
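Seeding: 2,000 HepG2 cells/well, MEM/10% FBS, overnight 37 C. Dosing: compound vs DMSO. Incubation: 1 hr, 37 C, 5% CO2. Read: fluorescence 540 ex/590 em, Rose Bengal sodium as red reference.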

A short description of assay [5]: qHTS assay to test for compound auto fluorescence at 535 nm (green) in HepG2 cells (AID 720675).
The nature of assay [6]: qHTS assay to test for compound auto fluorescence at 460 nm (blue) in HEK293 cells (AID 720678). Summed up:
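Intrinsic compound fluorescence is recorded in live HEK293 cultures after overnight incubation at 37C, 5% CO2, using excitation 405 nm and emission 460 nm. Values are referenced to triamterene.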

A short description of assay [7]: qHTS assay to test for compound auto fluorescence at 590 nm (red) in HEK293 cells (AID 720679). In outline: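 Red autofluorescence, HEK293 cells: 2,000 cells/well; attach 4-5 hr 37C; add 23 nL cpd or DMSO; incubate o/n 37C 5% CO2; read Ex540/Em590; Rose Bengal sodium reference.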
Assay [8] in a line: qHTS assay to test for compound auto fluorescence at 535 nm (green) in HEK293 cells (AID 720680).
A short description of assay [9]: qHTS assay to test for compound auto fluorescence at 460 nm (blue) in HEK293 cell free culture (AID 720681). In outline:
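Compounds were added to cell-free DMEM with 10% FBS and fluorescence read directly. The blue channel used 405 nm excitation and 460 nm emission, with triamterene as the reference fluorophore.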

The nature of assay [10]: qHTS assay to test for compound auto fluorescence at 535 nm (green) in HEK293 cell free culture (AID 720682). In outline: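 Cell-free medium (DMEM, 10% FBS) receives compound or DMSO by pintool. Plate read directly at Ex 485/Em 535 nm. Signal converted to fluorescein equivalency.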
Assay [11] in a line: qHTS assay to test for compound auto fluorescence at 590 nm (red) in HEK293 cell free culture (AID 720683). Summed up:
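Cell-free wells of DMEM with 10% FBS received compound, and intrinsic fluorescence was read at excitation/emission 540/590 nm. Values expressed as equivalence to Rose Bengal sodium.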

A short description of assay [12]: qHTS assay to test for compound auto fluorescence at 590 nm (red) in HepG2 cell free culture (AID 720684). In outline:
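Compound was pinned into wells holding MEM with 10% FBS and no cells, and red fluorescence was read at Ex/Em 540/590 nm. Signal is expressed as auto fluorescence equivalency relative to Rose Bengal sodium.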

Assay [13] in a line: qHTS assay to test for compound auto fluorescence at 460 nm (blue) in HepG2 cell free culture (AID 720685). In outline: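 Compound (23 nL) or DMSO pinned into cell-free MEM with 10% FBS; blue fluorescence read at 405/460 nm excitation/emission, expressed as auto-fluorescence equivalency to triamterene.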
The nature of assay [14]: qHTS assay to test for compound auto fluorescence at 535 nm (green) in HepG2 cell free culture (AID 720686).
Assay [15] can be described thus: qHTS assay to test for compound auto fluorescence at 460 nm (blue) in HepG2 cells (AID 720687). In outline: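 HepG2 cells in MEM with 10% FBS, attached overnight at 37 C, were exposed to compound or DMSO for 1 hr at 37 C, 5% CO2. Blue fluorescence was read at 405/460 nm, with triamterene as reference fluorophore.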
The nature of assay [16]: qHTS assay for small molecule disruptors of the mitochondrial membrane potential (AID 720635). Also: potency is read from the fitted curve at half-maximal effect. Summed up:
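HepG2 cells exposed to compound 1 hr at 37C, then Mito-MPS dye 30 min. Ratio read of aggregate (540/590 nm) versus monomer (490/535 nm) fluorescence.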

The target in assay [17] is Glucocorticoid receptor (Homo sapiens) (UniProt P04150). The experiment in a line: qHTS assay to identify small molecule agonists of the glucocorticoid receptor (GR) signaling pathway (AID 720691; active = well fitted activation curve with a large enough effect in the signal ratio in the repeat runs, not every such curve was filed as active; the % refers to the signal ratio). In outline: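 qHTS in GR-bla HeLa cells: 4 h settling at 37 C/5% CO2, 18 h compound incubation at 37 C, 2 h LiveBLAzer B/G FRET substrate at room temperature, fluorescence intensity measured.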
Glucocorticoid receptor (Homo sapiens), sequence (P04150 whole entry, looked up): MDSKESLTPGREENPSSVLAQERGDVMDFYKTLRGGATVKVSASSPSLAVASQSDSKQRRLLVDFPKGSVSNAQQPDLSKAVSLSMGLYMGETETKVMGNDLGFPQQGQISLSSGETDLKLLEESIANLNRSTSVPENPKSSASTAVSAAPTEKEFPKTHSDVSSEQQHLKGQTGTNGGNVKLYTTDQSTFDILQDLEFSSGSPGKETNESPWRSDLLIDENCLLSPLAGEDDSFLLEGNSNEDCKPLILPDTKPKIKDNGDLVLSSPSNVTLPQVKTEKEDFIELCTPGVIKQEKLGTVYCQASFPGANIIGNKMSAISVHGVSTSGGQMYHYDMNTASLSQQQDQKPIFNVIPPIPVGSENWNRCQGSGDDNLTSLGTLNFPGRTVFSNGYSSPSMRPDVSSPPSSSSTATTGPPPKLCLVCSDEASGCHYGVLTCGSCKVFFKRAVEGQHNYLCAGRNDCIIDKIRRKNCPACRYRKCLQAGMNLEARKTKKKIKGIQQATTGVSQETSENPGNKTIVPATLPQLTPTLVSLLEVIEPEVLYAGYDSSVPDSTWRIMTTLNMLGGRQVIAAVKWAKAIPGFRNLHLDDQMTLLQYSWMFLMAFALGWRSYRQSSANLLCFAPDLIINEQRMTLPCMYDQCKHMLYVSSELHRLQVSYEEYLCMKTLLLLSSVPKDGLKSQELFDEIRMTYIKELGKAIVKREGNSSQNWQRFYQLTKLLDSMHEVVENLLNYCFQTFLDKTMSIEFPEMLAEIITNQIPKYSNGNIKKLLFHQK

Assay [18] has the same target. The experiment in a line: qHTS assay to identify small molecule antagonists of the glucocorticoid receptor (GR) signaling pathway (AID 720692; active = well fitted inhibition curve with a large enough effect in the signal ratio in the repeat runs, not every such curve was filed as active; the % refers to the signal ratio; also: potency is read from the fitted curve at half-maximal effect). In outline:
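Inhibition of glucocorticoid signalling is measured in HeLa cells with a GRE-controlled beta-lactamase reporter; cells are co-treated with compound and 5 nM dexamethasone (final) for 18 h before FRET substrate readout.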

The nature of assay [19]: qHTS assay for small molecule disruptors of the mitochondrial membrane potential - cell viability (AID 720634; calls by dose curve;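 also: human HepG2 liver cancer cells; series mostly up to about 83 µM; nearly all actives have a fitted effect of over 20% in size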). In outline:
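HepG2, 1 hr compound, 37 C. ATP luminescence via CellTiter-Glo, 30 min RT, same well as m-MPI.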

“And” between values parts separate entries of the source, which are not always exact repeats. Identical values can stand only once. Inconclusive results are not listed. The source made the active and inactive calls. Unless noted, calls follow the shape of the dose curve; as a rule, active = well fitted curve in the direction sought with a large enough effect in the repeat runs; inconclusive = weak or mixed curves; inactive = no such curve, though single readings can be large; an effect the other way counts as inactive or inconclusive.

Turning to `C=C1CC[C@H]2C[C@@H]1C2(C)C`, the Potency result in assay [1] and in assay [3] was “inactive” in each case. For the same compound, the outcome in assay [2], in assay [4], in [5], in assay [6], in [7] and in assay [8] was inactive. Further, the call in assay [9], in assay [10], in assay [11], in [12], in [13] and in assay [14] was inactive. Besides, the call in [15] was inactive.

Regarding `CC(C)(C)c1ccc(O)c(O)c1`, the compound was classed as inactive in assay [2], in assay [4], in assay [5], in assay [6], in [7] and in [8]. The compound was classed as inactive in [9], in assay [10], in assay [11], in [12], in assay [13] and in [14]. Besides, the compound was classed as inactive in assay [15]. The Potency was 15.9 µM (active) and 13.7 µM (active) in [16]; 50.9 µM (active) in [18]. In [17], the Potency result is “inactive”.

Regarding `COCCCOCCCOC`, the Potency result in assay [1], in [3] and in assay [16] was “inactive” each time. Besides, the result in assay [2], in [4], in assay [5], in assay [6], in assay [7] and in [8] was inactive. Also, the compound was called inactive in [9], in assay [10], in assay [11], in assay [13], in [14] and in assay [15].

Regarding `NCCc1cnc[nH]1`, the call in assay [2], in assay [4], in [5], in assay [6], in assay [7] and in [8] was inactive. Moreover, the result in assay [9], in assay [10], in assay [11], in assay [12], in assay [13] and in assay [14] was inactive. The compound was classed as inactive in [15].

As to `CC(C)(C)c1nnc(NS(=O)(=O)c2ccccc2)s1`, the Potency entry in assay [1], in assay [3], in [19], in assay [17] and in assay [18] was “inactive” in each case. Moreover, the outcome in [2], in [4], in assay [5], in assay [6], in assay [7] and in assay [8] was inactive. The result in [9], in [10], in [11], in assay [12], in assay [13] and in [14] was inactive. For the same compound, the call in [15] was inactive.

As for `NCCCNCCSP(=O)(O)O`, the Potency result in [1], in assay [3], in [16] and in assay [17] was “inactive” throughout. Besides, the compound was called inactive in assay [2], in [4], in assay [5], in [6], in [7] and in [8]. The outcome in assay [9], in assay [10], in [11], in assay [12], in assay [13] and in assay [14] was inactive. In addition, in assay [15], the call was inactive.

Regarding `COC(=O)CCSCCC(=O)OC`, the Potency entry in assay [1], in assay [3], in assay [19], in assay [16] and in assay [17] was “inactive” each time. Further, the outcome in assay [4], in [5], in assay [6], in assay [7], in assay [8] and in assay [9] was inactive. Also, the compound was called inactive in [10], in [11], in [13], in assay [14] and in assay [15].

In the case of `CC(C)OC(=O)c1ccccc1`, the Potency entry in [1], in assay [19], in assay [17] and in assay [18] was “inactive” each time. The outcome in [2], in assay [4], in assay [5], in assay [6], in assay [7] and in assay [8] was inactive. For the same compound, the result in assay [9], in [10], in [11], in [13], in [14] and in assay [15] was inactive.

Consider `Cc1c(O)cccc1O`, for which the Potency entry in assay [1] and in assay [16] was “inactive” in each case. For the same compound, the outcome in assay [2], in [4], in [5], in assay [6], in [7] and in [8] was inactive. In addition, the compound was called inactive in assay [9], in [10], in [11], in [12], in [13] and in [14]. Moreover, the outcome in [15] was inactive.
